An excerpt weighted towards active compounds, which were near 19% of everything screened.
KB-3-1 cytotox – kills parental KB-3-1 adenocarcinoma cells | hit rate 1.4% among 400,000 | AID 1347075 | Potency, µM (top dose mostly 46.1 µM), hits mostly cytotoxic | KB-3-1 viability, CellTiter-Glo ATP luminescence, 72 h; further: nearly all actives have a fitted effect of over 60% in size
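Parental KB-3-1 adenocarcinoma cells in phenol-red-free DMEM with 10% FBS were pin-treated with compounds at several concentrations, incubated 72 h at 37 °C, and viability read by CellTiter-Glo luminescence; concentration-effect curves were fitted after normalization.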
DT40 TDP1 CPT – DT40-hTDP1 cell growth loss with CPT. chicken DT40 Tdp1-/-;hTDP1 cells + 20 nM CPT, ATP luminescence, 48 h. AID 686979. Potency, µM (highest dose often 46.2 µM), without a hit: at the highest dose activity change, negative = growth inhibition, actives largely listed as inhibitors. hit rate 12% among 420,000; further: nearly all actives have a fitted effect of over 55% in size
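Chicken DT40 Tdp1-/- cells stably complemented with human TDP1 were seeded at 400 cells/well in medium containing 20 nM camptothecin, exposed to pin-transferred compounds, and grown at 37 °C for at least 48 hr. Viability was read as ATP luminescence.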
HT1080 IDH1KD tx – kills HT-1080 cells with IDH1 knockdown; hit rate 2% among 360,000; AID 686971; Potency, µM (series often up to 46.1 µM), without a hit: top-dose activity, negative = toxicity, usual class: cytotoxic; HT-1080 IDH1 knockdown viability, ATP luminescence, 48 h;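 further: 0% = DMSO wells and -100% = cell-free medium wells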
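Viability of IDH1-knockdown HT-1080 fibrosarcoma cells was assessed by CellTiter-Glo after 48 h at 37 °C with titrated compound; concentration-effect curves were classified by fit quality and response size.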
DT40 TDP1 no CPT – qHTS for Inhibitors of human tyrosyl-DNA phosphodiesterase 1 (TDP1): qHTS in cells in absence of CPT; DT40 Tdp1-/- hTDP1 cells, no CPT, ATP luminescence, 48 h; Potency, µM (titrated, usually from 46.2 µM), inactives show at the highest dose activity change, negative = growth inhibition, actives largely listed as inhibitors; hit rate 15% among 420,000; AID 686978, 2013; further: nearly all actives have a fitted effect of over 55% in size
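Luminescent ATP content (CellTiter-Glo) served as the growth readout. Knockout chicken DT40 cells expressing human TDP1 were exposed to compounds without camptothecin for a minimum 48 hr at 37 °C.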
HT1080NT lethal – kills 2HG-producing HT-1080-NT fibrosarcoma cells; HT-1080-NT fibrosarcoma viability, CellTiter-Glo ATP luminescence, 48 h; hit rate 1.6% among 360,000; Potency, µM (doses to about 46.1 µM), inactives show at the highest dose activity, negative = less viability, usual class: cytotoxic;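 further: NT is the 2HG producing partner of a matched IDH1 knockdown line; 0% = DMSO-treated cells and -100% = media-only wells without cells; nearly all actives have a fitted effect of over 55% in size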
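Viability of the 2HG-overproducing fibrosarcoma line after 48 hours of compound exposure at 37 degrees C was determined by luminescence with CellTiter-Glo, and concentration-effect curves were then fitted and categorized.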
KB-V1 cytotox – KB-V1 MDR subline cytotoxicity | KB-V1 MDR cells viability, CellTiter-Glo, 72 h | hit rate 3.4% among 400,000 | Potency, µM (series often up to 46.1 µM), usual class: cytotoxic; further: nearly all actives have a fitted effect of over 60% in size
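Compound-treated KB-V1 multidrug-resistant cells, 72 h, 37 degrees C; viability by CellTiter-Glo. Fitted qHTS curves give the values.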
Active calls of the source: *; i = inactive; ? = inconclusive; . = no result shown. The call rests on the fitted dose curve; in most records, active means well fitted curve in the direction sought with a large enough effect; inconclusive means small, poorly fitted or top-dose-only effect, or another doubt; inactive means no such curve, though single readings can be large; an effect the other way counts as inactive or inconclusive. Unless noted, on the % scale 0 is the no-effect control and ±100 the full control effect; potency means the concentration at half of the fitted maximal effect.

SMILES	KB-3-1 cytotox	DT40 TDP1 CPT	HT1080 IDH1KD tx	DT40 TDP1 no CPT	HT1080NT lethal	KB-V1 cytotox
COc1ccc(C#Cc2ccc3c(c2)O[C@H](CN(C)C(C)=O)[C@H](C)CN([C@@H](C)CO)S3(=O)=O)cc1	?	23.1µM*	-17.9%	14.6µM*	-14.5%	?
CC[C@H]1CN(C)C[C@@]2(C(=O)OC)Cc3c([nH]c4ccccc34)C(=O)C[C@@H]12	i	12.9%	2.1%	12.8%	0.4%	i
CN(Cc1ccccc1)C(=O)c1cccc(NC(=O)Cc2ccc([N+](=O)[O-])cc2)c1	i	23.1µM*	-24.3%	14.6µM*	-5.6%	i
COC(=O)C1=C(c2ccc(F)cc2F)C[C@@H]2CC[C@H]1N2C(=O)NC1Cc2ccccc2C1	i	?	-10.6%	?	3.4%	i
Cc1ccc(-c2nc3ccccc3c(=O)n2-c2cccc(C)n2)cc1	i	-17.7%	1.7%	?	3.1%	i
CCCCc1nc2ccccc2c(=O)n1-c1cccc(OC)c1	i	16.4µM*	.	18.4µM*	.	i
COc1ccc(N2C(=O)NC(=O)/C(=C/c3ccc([N+](=O)[O-])s3)C2=O)cc1	i	14.6µM*	-0.4%	6.51µM*	-6.0%	i
CCN(c1ccccc1)S(=O)(=O)c1ccc(C(=O)NCC(c2ccccc2OC)N2CCCC2)cc1 (stereo not given)	?	?	-14.2%	?	-9.5%	?
CN(CC=CCN(C)P(=S)(N1CC1)N1CC1)P(=S)(N1CC1)N1CC1	i	1.64µM*	-10.6%	1.84µM*	-0.8%	i
OC[C@@H]1CCCN2CCCC[C@@H]12	.	4.3%	.	-6.7%	.	.
O=C(Nc1ccc2nc(SCC(=O)N3CCCc4ccccc43)sc2c1)c1ccccc1F	.	5.8µM*	.	5.17µM*	.	.
CCCOP(=O)(OCCC)C(NC(=O)c1cc(OC)c(OC)c(OC)c1)c1ccccc1 (stereo not given)	i	-24.5%	-6.7%	?	-0.3%	?
C[C@H]1[C@@H](OC(=O)CCC(=O)O)O[C@@H]2OC3(C)CC[C@H]4[C@H](C)CC[C@@H]1[C@@]24OO3	.	0.119µM*	.	0.106µM*	.	.
O=C1N[C@@H](Cc2ccccc2)C(=O)N2[C@H]3Nc4ccccc4[C@@]3([C@]34C[C@H]5C(=O)N[C@@H](Cc6ccccc6)C(=O)N5[C@H]3Nc3ccccc34)C[C@@H]12	i	?	-7.6%	?	-8.0%	i
O=C(/C=C/c1ccc2c(c1)OCO2)c1c(O)n(CCc2ccccc2)c(=O)[nH]c1=O	?	?	0.0%	?	0.5%	13µM*
COc1ccccc1CNC(=O)CCC(=O)N1C[C@H]2C[C@@H](C1)c1cccc(=O)n1C2	i	3.9%	0.7%	-3.8%	3.2%	i
O=C(NCc1ccccc1)c1cccc(Nc2nc3ccccc3n3nnnc23)c1	i	20.6µM*	.	14.6µM*	.	?
CCC[N+]12CCC(CC1)C(=C(c1ccccc1)c1ccccc1)C2	i	14.6µM*	-9.4%	20.6µM*	-9.5%	i
CC1N=C(c2ccccc2Cl)c2cc(Br)ccc2NC1=O (stereo not given)	i	0.9%	-13.9%	-7.6%	-11.9%	i
O=C(c1ccc(C(F)(F)F)cc1)C1CCCN(Cc2ccncc2)C1 (stereo not given)	?	10.3µM*	-24.6%	10.3µM*	-25.3%	7.31µM*
COc1cc(C)c(CN2CC=C(c3ccc(F)cc3)CC2)cc1C	i	-9.6%	-11.2%	?	?	?
O=c1c2ccccc2nc(-c2ccccc2Cl)n1-c1cccc(O)c1	i	20.6µM*	-8.0%	?	-2.5%	i
COc1ccc(N2C(=O)NC(=O)/C(=C\c3ccc([N+](=O)[O-])s3)C2=O)cc1	i	13µM*	-26.6%	?	-29.6%	i
O=C1NC(=O)N(c2ccc(Cl)cc2)C(=O)/C1=C/c1coc2ccc(O)cc2c1=O	i	14.6µM*	-17.3%	14.6µM*	-7.1%	i
CN(C)C(=O)Oc1ccc(Cl)c2cccnc12	i	5.9%	11.7%	-17.6%	0.8%	i
SMILES	KB-3-1 cytotox	DT40 TDP1 CPT	HT1080 IDH1KD tx	DT40 TDP1 no CPT	HT1080NT lethal	KB-V1 cytotox
C[C@]12CCC(=O)C=C1C=CC1C2CC[C@@]2(C)C1CC[C@@H]2O (stereo not given in full)	?	?	-0.3%	-26.9%	0.2%	3.66µM*
Cc1ccc2[nH]c(C)c(CCNCc3ccco3)c2c1	i	?	-2.4%	?	-1.5%	i
C=CCN1CCc2cccc3c2[C@H]1Cc1ccc(O)c(O)c1-3	i	16.4µM*	?	18.4µM*	?	?
Cc1cc(O)c2c(c1)C(=O)C13C(=C2O)C(=O)[C@H]2[C@@H](O)[C@@H]1[C@H]1[C@H](O)[C@@H]3C(=O)C3=C(O)c4c(O)cc(C)cc4C(=O)C312 (stereo not given in full)	9.2µM*	0.651µM*	5.17µM*	1.16µM*	0.581µM*	i
NC(CCc1ccccc1)c1csc(NC(=O)Nc2ccccc2Oc2ccccc2)n1 (stereo not given)	?	6.51µM*	?	6.51µM*	23.1µM*	23.1µM*
c1ccc2c(c1)sc1ccccc12	.	?	.	-26.4%	.	.
CC(C)S(=O)(=O)N1Cc2ccccc2-n2nncc2C1	i	-0.7%	0.2%	9.7%	-0.3%	i
Cc1ccccc1-n1c(C)nc2sccc2c1=O	i	-9.9%	-3.9%	0.7%	-10.5%	i
c1ccc(CN2Cc3ccccc3-n3nncc3C2)nc1	i	-5.8%	-2.1%	-20.5%	-2.0%	i
Cc1ccccc1-n1c(O)c(C(c2ccncc2)c2c(O)n(-c3ccccc3C)c(=O)[nH]c2=O)c(=O)[nH]c1=O	i	2.5%	7.5%	?	17.3%	i
Cc1cc(C)n(-c2ccc(NN=C(C#N)C#N)cc2)n1	i	10.3µM*	?	7.31µM*	9.0%	i
O=S(=O)(c1ccccc1)N1CC1c1ccccc1 (stereo not given)	i	-13.9%	7.5%	-27.6%	-4.0%	i
CCCCNC(C)Cc1ccccc1 (stereo not given)	i	-1.7%	-4.5%	-3.7%	17.2%	i
COC(=O)C1=C(c2ccc(C(C)=O)cc2)C[C@@H]2CC[C@H]1N2C(=O)N1CCC(O)(c2ccc(Cl)cc2)CC1	i	16.4µM*	-9.5%	9.2µM*	-10.4%	i
CCN(CC)CCO	i	-1.0%	6.7%	6.4%	8.7%	i
